Experimental data reported in PubChem BioAssay (NCATS).
A number with no mark means an inactive call. Results filed as inconclusive are left out. Entries that show only a call come without a potency. Active and inactive are the calls of the source. Calls follow the shape of the dose curve; as a rule, active = well fitted curve in the direction sought with a large enough effect; inconclusive = small, poorly fitted or top-dose-only effect, or another doubt; inactive = no such curve, though single readings can be large; an effect the other way counts as inactive or inconclusive. Where a SMILES comes first, the peptide text is derived from it. The star is where a group is joined. Cbz = O=C(OCc1ccccc1)*; CH2F = FC*

Experiments:
[1] = target: Glutathione peroxidase 1 (Homo sapiens) (UniProt P07203); test: Primary qHTS Assay for Inhibitors of Recombinant Selenoprotein Glutathione Peroxidase 1 (GPX1) (AID 1845191); also: nearly all actives have a fitted effect of over 65% in size
Chain of Glutathione peroxidase 1 (Homo sapiens) (P07203 whole entry, looked up): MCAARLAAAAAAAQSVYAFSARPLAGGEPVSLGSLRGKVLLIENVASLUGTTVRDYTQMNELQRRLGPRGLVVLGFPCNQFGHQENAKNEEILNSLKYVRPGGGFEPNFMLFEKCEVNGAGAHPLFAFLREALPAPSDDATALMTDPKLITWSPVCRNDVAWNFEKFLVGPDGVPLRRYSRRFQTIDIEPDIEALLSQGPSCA
Summary of the method: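 GPX1 10 nM, GR 100 nM, GSH 1 mM, NADPH 0.5 mM, CHP 0.5 mM (final). 30-min cpd preincubation, RT. Ex340/Em450 read t=0, t=15 min.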

[2] = target: Phospholipid hydroperoxide glutathione peroxidase GPX4 (Homo sapiens) (UniProt P36969); test: Primary qHTS Assay for Inhibitors of Recombinant Selenoprotein Glutathione Peroxidase 4 (GPX4) (AID 1845192); also: nearly all actives have a fitted effect of over 65% in size; as to activity change, negative = inhibition: series mostly up to about 50 µM
Chain of Phospholipid hydroperoxide glutathione peroxidase GPX4 (Homo sapiens) (P36969 whole entry, looked up): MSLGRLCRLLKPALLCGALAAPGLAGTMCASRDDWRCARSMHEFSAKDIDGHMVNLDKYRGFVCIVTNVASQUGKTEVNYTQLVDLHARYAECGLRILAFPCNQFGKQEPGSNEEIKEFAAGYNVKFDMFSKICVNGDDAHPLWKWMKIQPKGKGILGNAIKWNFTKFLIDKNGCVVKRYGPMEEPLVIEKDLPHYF
Summary of the method: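 qHTS, GR-coupled: GPX4 200 nM + cpd 30 min RT → GSH 1 mM, NADPH 0.5 mM, GR 100 nM → CHP 0.5 mM start; fluor 340/450 at t0 and t15 min; no-enzyme wells as control.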

[3] = target: Luciferin 4-monooxygenase (Photinus pyralis) (UniProt P08659); test: Primary firefly luciferase (FLuc) qHTS assay for identification of artifact compounds. (AID 1845220); also: nearly all actives have a fitted effect of over 60% in size; also: potency is read from the fitted curve at half-maximal effect; as to activity change, negative = inhibition: series mostly up to about 54 µM
Summary of the method: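 Reaction readout was CCD-imaged luminescence, taken 5 min after adding 10 nM purified firefly enzyme to compound-treated wells holding 10 uM luciferin and ATP in pH 7.6 buffer.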

[4] = Primary fluorescence-based thiol-reactive (MSTI) qHTS assay for identification of artifact compounds. (AID 1845221); also: nearly all actives have a fitted effect of over 65% in size; also: potency is read from the fitted curve at half-maximal effect;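 as to activity change, negative = thiol reactive: series mostly up to about 54 µM; thiol-reactive compounds lower the probe fluorescence signal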
Summary of the method: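 First, 4 uM MSTI in 2% DMSO/PBS pH 7.4 was dispensed; next, compounds were added; then plates sat 1 h at room temperature without light. Finally, emission at 598 nm was recorded.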

[5] = system: Nanoluciferase (engineered Oplophorus gracilirostris luciferase); test: Primary Nanoluciferase (NLuc) qHTS assay for identification of artifact compounds. (AID 1845222); also: potency is read from the fitted curve at half-maximal effect;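 as to activity, negative = inhibition: NLuc secreted into diluted conditioned medium of S16 cells; series mostly up to about 54 µM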
Summary of the method: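 Concentration-response data were obtained by luminescence after 5 min with Nano-Glo substrate at 1:100. The enzyme was diluted S16 NLuc-expressing cell medium, preincubated with compound for 15 min at RT. Curves were fitted with a 4-parameter Hill model.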

[6] = Primary redox qHTS assay for identification of artifact compounds. (AID 1845223)
Summary of the method: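 Redox-cycling detection via DTT (250 uM final) oxidation coupled to Amplex Red (25 uM)/HRP (250 mU/mL) in HBSS. 15 min preincubation plus 30 min after DTT, room temperature. Ex/Em 525/598 nm; 4-parameter Hill fit against DMSO and 10 uM DA3003.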

SMILES | Potency [1] | Potency [2] | Potency [3] | Potency [4] | Potency [5] | Potency [6] | outcome [3] | activity change, negative = thiol reactive [4] | activity, negative = inhibition [5] | redox activity (% of DA3003) [6] | activity change, negative = inhibition [3]
COC(=O)C1=COC(O[C@@H]2O[C@H](CO)[C@@H](O)[C@H](O)[C@H]2O)/C(=C\COC(=O)/C=C/c2ccccc2)C1CC(=O)OCCc1ccc(O)cc1 (stereo not given in full) | inactive | inactive | inactive | inactive | inactive | inactive |  |  |  |  | 
COc1cc(Nc2nc3c(s2)CCCC3c2ccccc2)ccc1-n1cnc(C)c1 (stereo not given) | inactive | inactive |  |  |  |  | inactive [at 11.6 µM] | -6.96% [at 11.5 µM] | 4.88% [at 11.6 µM] | -0.384% [at 11.5 µM] | 
COCC1OC(n2cnc3c(=O)[nH]cnc32)C(O)C1O (stereo not given) | inactive | inactive | inactive | inactive | inactive | inactive |  |  |  |  | 
CC(=O)OC1CCC2(C)C(CCC3(C)C2CC=C2C4CC(C)(C)CCC4(C)CCC23C)C1(C)C(=O)O (stereo not given) | inactive | inactive | inactive | inactive | inactive | inactive |  |  |  |  | 
CC(=O)NCC1CN(c2ccc(-c3ccc(CNCc4cn[nH]n4)cc3)c(F)c2)C(=O)O1 (stereo not given) | inactive | inactive | inactive | inactive | inactive | inactive |  |  |  |  | 
CSC(=O)OCC1=C[C@@H]2OC(=O)C3=CO[C@@H](O[C@@H]4O[C@H](CO)[C@@H](O)[C@H](O)[C@H]4O)[C@H]1[C@@H]32 | inactive | inactive | inactive | 6.53 µM (active) | inactive | inactive |  |  |  |  | 
COc1cc(C2OCC3(O)C(c4ccc(O[C@@H]5O[C@H](CO)[C@@H](O)[C@H](O)[C@H]5O)c(OC)c4)OCC23O)ccc1O (stereo not given in full) | inactive | inactive | inactive | inactive | inactive | inactive |  |  |  |  | 
COc1ccc([C@H]2OC[C@H]3[C@@H]2CO[C@@H]3c2ccc(O[C@@H]3O[C@H](CO)C(O)[C@H](O)[C@H]3O)c(OC)c2)cc1OC (stereo not given in full) | inactive | inactive | inactive | inactive | inactive | inactive |  |  |  |  | 
COc1cn(-c2ccc(-n3cccn3)cc2F)nc(-c2ccnn2-c2ccccc2)c1=O | inactive | inactive | inactive | inactive | inactive | inactive |  |  |  |  | 
CCC(C)C(=O)O[C@H]1C[C@](C)(O)[C@]23OC(C)(C)[C@H](C[C@H](OC(=O)c4ccccc4)[C@]2(COC(C)=O)[C@H]1OC(=O)C(C)CC)[C@H]3OC(C)=O (stereo not given in full) | inactive | inactive | inactive | inactive | inactive | inactive |  |  |  |  | 
C=C1C(O)CC2C(C(=O)O)=COC(OC3OC(CO)C(O)C(O)C3OC(=O)/C=C\c3ccc(O)cc3)C12 (stereo not given) | inactive | inactive | inactive | 4.62 µM (active) | inactive | inactive |  |  |  |  | 
CC(=O)OC12CC(C)C(OC(=O)c3ccccc3)C1/C=C(/C)C(OC(=O)c1ccccc1)CC(=O)C(C)(C)/C=C/C(C)C2=O (stereo not given) | inactive | inactive | inactive | inactive | inactive | inactive |  |  |  |  | 
CC(C)N(CCCNC(=O)Nc1ccc(C(C)(C)C)cc1)C[C@H]1O[C@@H](n2ccc3c(N)ncnc32)[C@H](O)[C@@H]1O | inactive | inactive | inactive | inactive | inactive | inactive |  |  |  |  | 
COC(=O)c1c(CC=C(C)C)c(OC2OC(CO)C(O)C(O)C2O)c2ccccc2c1OC1OC(CO)C(O)C(O)C1O (stereo not given) | inactive | inactive | inactive | inactive | inactive | inactive |  |  |  |  | 
Cc1nnc(-c2sc(NC(=O)[C@H](C(C)C)n3c(=O)[nH]c4ccccc4c3=O)nc2C)o1 | inactive | inactive | inactive | inactive | inactive | inactive |  |  |  |  | 
Cc1cn(-c2cc(NC(=O)c3ccc(C)c(Nc4nccc(-c5cnccn5)n4)c3)cc(C(F)(F)F)c2)cn1 | inactive | inactive | inactive | inactive | inactive | inactive |  |  |  |  | 
C[C@@H]1O[C@@H](O[C@H]2[C@H](O[C@H]3[C@H](O[C@H]4CC[C@@]5(C)C(CC[C@]6(C)C5CC=C5[C@@H]7CC(C)(C)C[C@@H](O)[C@]7(C)CC[C@]56C)[C@@]4(C)CO)O[C@H](C(=O)O)[C@@H](O)[C@@H]3O)O[C@H](C(=O)O)[C@H](O)[C@@H]2O)[C@H](O)[C@H](O)[C@H]1O (stereo not given in full) | inactive | inactive |  |  |  |  |  | 68.8% [at 11.5 µM] | 0% [at 11.6 µM] | -2.66% [at 11.5 µM] | 0.9% [at 11.6 µM]
CC1=C2C[C@@]3(C)C(CCC[C@@H]3C)C(O)C2(O)OC1=O (stereo not given in full) | inactive | inactive | inactive | inactive | inactive | inactive |  |  |  |  | 
O=C(OCC(O)CO[C@@H]1O[C@H](C(=O)O)[C@@H](O)[C@H](O)[C@H]1O)c1ccccc1 (stereo not given in full) | inactive | inactive | inactive | 6.56 µM (active) | inactive | inactive |  |  |  |  | 
CC(C)CC(=O)O[C@@H]1O[C@H](CO)[C@@H](O[C@H]2O[C@H](C)[C@@H](N[C@H]3C=C(CO)[C@@H](O[C@H]4O[C@H](CO)[C@@H](O[C@H]5O[C@H](CO)[C@@H](O[C@H]6O[C@H](CO)[C@@H](O)[C@H](O)[C@H]6O)[C@H](O)[C@H]5O)[C@H](O)[C@H]4O)[C@H](O)[C@H]3O)[C@H](O)[C@H]2O)[C@H](O)[C@H]1O | inactive | inactive |  |  |  |  | inactive [at 11.6 µM] | 7.36% [at 11.5 µM] | 0.158% [at 11.6 µM] | 4.39% [at 11.5 µM] | 

SMILES | Potency [1] | Potency [2] | Potency [3] | Potency [4] | Potency [5] | Potency [6] | outcome [3] | activity change, negative = thiol reactive [4] | activity, negative = inhibition [5] | redox activity (% of DA3003) [6] | activity change, negative = inhibition [3]
CN(C)C(=O)C(O)C(Cc1ccccc1)NC(=O)c1cc2cc(Cl)ccc2[nH]1 (stereo not given) | inactive | inactive | inactive | inactive | inactive | inactive |  |  |  |  | 
C=CC1(C)C=C2CC[C@H]3[C@@](C)(C(=O)O)CCC[C@]3(C)C2CC1 (stereo not given in full) | inactive | inactive | inactive | inactive | inactive | inactive |  |  |  |  | 
CCC(C)(C)C1CCc2c(sc(NC(=O)c3ccc(Br)cc3)c2C#N)C1 (stereo not given) | inactive | inactive | inactive | inactive | inactive | inactive |  |  |  |  | 
COC(=O)C1=CO[C@@H](O[C@@H]2O[C@H](CO)[C@@H](O)[C@H](O)[C@H]2O)[C@H]2[C@@H]1[C@H](O)[C@H](O)[C@]2(C)O | inactive | inactive | inactive | 13 µM (active) | inactive | inactive |  |  |  |  | 
CCN=C1N[C@@H]2[C@@H](O)[C@H](O)[C@@H](CO)O[C@@H]2S1 | inactive | inactive | inactive | inactive | inactive | inactive |  |  |  |  | 
Cc1c(-c2ccc3c(c2)OCO3)oc2ccc(C(O)C(C)O)cc12 (stereo not given) | inactive | inactive | 1.17 µM (active) | inactive | inactive | inactive |  |  |  |  | 
O=C(CCCCC1CCCCC1)N1CCC(c2cnc[nH]2)CC1 | inactive | inactive | inactive | inactive | inactive | inactive |  |  |  |  | 
Cc1nc2cc(-c3cc(F)cc(C#N)c3)ccc2s1 | inactive | inactive | inactive | inactive | inactive | inactive |  |  |  |  | 
COc1cc(/C=C/C(=O)OC[C@H]2O[C@@H](OC3CC(C)=C(C(=O)O)C(C)(C)C3)[C@H](O)[C@@H](O)[C@@H]2O)cc(OC)c1O (stereo not given in full) | inactive | inactive | inactive | 3.27 µM (active) | inactive | inactive |  |  |  |  | 
CC(C)C1NC(=O)C(CC2(O)c3ccccc3N3C(=O)C(Cc4ccccc4)NC32)NC1=O (stereo not given) | inactive | inactive | inactive | inactive | inactive | inactive |  |  |  |  | 
CC1(C)CCCC2(C)c3c4c(c(=O)oc(=O)c3=CCC12)=CCC1C(C)(C)CCCC41C (stereo not given) | inactive | inactive | inactive | inactive | inactive | inactive |  |  |  |  | 
CC(O)C/C=C/C=C/C(=O)OC1C=C2COC(=O)C2(O)C2(C)CCCC(C)(C)C12 (stereo not given) | inactive | inactive | inactive | inactive | inactive | inactive |  |  |  |  | 
Nc1ccc(-n2nc(C(F)(F)F)cc2C(F)(F)F)cc1 | inactive | inactive | inactive | inactive | inactive | inactive |  |  |  |  | 
COc1ccc(/C=C/C(=O)O[C@@H]2[C@@H](OC(C)=O)[C@@H](OC(C)=O)[C@H](O[C@H]3[C@@H]4C=CO[C@@H](O[C@@H]5O[C@H](CO)[C@@H](O)[C@H](O)[C@H]5O)[C@@H]4[C@@]4(CO)O[C@@H]34)O[C@H]2C)cc1 | inactive | inactive | inactive | inactive | inactive | inactive |  |  |  |  | 
On1ncc(C2CCNCC2)c1-c1cccc(-c2ccccc2)c1 | inactive | inactive | inactive | inactive | inactive | inactive |  |  |  |  | 
COc1ccc(S(=O)(=O)Nc2nc(-c3cccc([N+](=O)[O-])c3)cs2)cc1OC | inactive | inactive | inactive | 1.19 µM (active) | 9.53 µM (active) | inactive |  |  |  |  | 
CC1=CC[C@@]2(C)CC[C@@](O)(C(C)C)[C@@H]2[C@@H](O)C1 | inactive | inactive | inactive | inactive | inactive | inactive |  |  |  |  | 
CCOC(=O)C1=C(N)Oc2ccc(Cl)cc2C1C(C#N)C(=O)OCC (stereo not given) | inactive | inactive | inactive | inactive | inactive | inactive |  |  |  |  | 
C[C@]1(C2CCCC2)Cc2cc(OCC(=O)O)c(Cl)c(Cl)c2C1=O | inactive | inactive | inactive | inactive | inactive | inactive |  |  |  |  | 
COC(=O)CC[C@H](NC(=O)[C@H](CC(C)C)NC(=O)OCc1ccccc1)C(=O)N[C@@H](Cc1cnc[nH]1)C(=O)N[C@@H](CC(=O)OC)C(=O)CF (Cbz-LE(OMe)HD(OMe)-CH2F) | inactive | inactive |  |  |  |  |  | 12.6% [at 11.5 µM] | 2.59% [at 11.6 µM] | -3.22% [at 11.5 µM] | 1.89% [at 11.6 µM]
